Data reported in PubChem BioAssay (EPA / NIEHS).
Calls of active or inactive are those of the source. How the source made its calls: active means hit-call score of the fitted dose curve at least 0.9, where 1 is the maximum; inactive means score below 0.9.

Assays:
Settings in all cases: mRNA level, 48 h; actives raise or lower the signal
[1] = read-out: Interleukin 6 Receptor (IL6R), IL6R (gene 3570); assay: LTEA_HepaRG_IL6R: Life Technologies and Expression Analysis (LTEA) Assay for Interleukin 6 Receptor (IL6R) using HepaRG (AID 2283510)
Summary of the method: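 Concentration-response in human liver HepaRG cells: eight concentrations from 100 uM downward by half-logs, 48 h exposure, 0.5% DMSO vehicle. IL6R mRNA change measured by qRT-PCR and fitted in both directions relative to vehicle.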

[2] = read-out: Potassium channel subfamily K member 1 (KCNK1), KCNK1 (gene 3775); assay: LTEA_HepaRG_KCNK1: Life Technologies and Expression Analysis (LTEA) Assay for Potassium channel subfamily K member 1 (KCNK1) using HepaRG (AID 2283511)
Summary of the method: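 Differentiated human HepaRG cells in serum-free induction medium were exposed in duplicate for 48 h to 8 half-log concentrations up to 100 uM in 0.5% DMSO. KCNK1 mRNA was measured by TaqMan qRT-PCR, normalized to ACTB, GAPDH and POLR2A, and fitted bidirectionally versus DMSO.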

[3] = read-out: Keratin 19 (KRT19), KRT19 (gene 3880); assay: LTEA_HepaRG_KRT19: Life Technologies and Expression Analysis (LTEA) Assay for Keratin 19 (KRT19) using HepaRG (AID 2283512)
Summary of the method: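 Differentiated HepaRG cells in serum-free induction medium, exposed 48 h in duplicate to 8 half-log concentrations up to 100 uM in 0.5% DMSO. KRT19 mRNA by qRT-PCR, normalized to ACTB, GAPDH, POLR2A; bidirectional fit vs DMSO.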

[4] = read-out: JUN Transcription Factor, JUN (gene 3725); assay: LTEA_HepaRG_JUN: Life Technologies and Expression Analysis (LTEA) Assay for JUN Transcription Factor using HepaRG (AID 2283513)
Summary of the method: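 Human HepaRG liver cells receive test chemicals in 0.5% DMSO for 48 h across an eight-point range topping at 100 uM. Expression changes in JUN are scored in both directions against the DMSO vehicle.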

[5] = read-out: Lipase C (LIPC), LIPC (gene 3990); assay: LTEA_HepaRG_LIPC: Life Technologies and Expression Analysis (LTEA) Assay for Lipase C (LIPC) using HepaRG (AID 2283514)
Summary of the method: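 Differentiated human HepaRG cells in serum-free induction medium were exposed in duplicate for 48 h to eight concentrations (top 100 uM, half-log steps, 0.5% DMSO). LIPC mRNA was quantified by TaqMan qRT-PCR, normalized to ACTB, GAPDH and POLR2A, with bidirectional fitting versus DMSO.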

[6] = read-out: Lipoprotein lipase (LPL), LPL (gene 4023); assay: LTEA_HepaRG_LPL: Life Technologies and Expression Analysis (LTEA) Assay for Lipoprotein lipase (LPL) using HepaRG (AID 2283515)
Summary of the method: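 Differentiated human HepaRG cells in serum-free induction medium were exposed in duplicate for 48 h to eight half-log concentrations (top 100 uM) in 0.5% DMSO. LPL mRNA was quantified by TaqMan qRT-PCR, normalized to ACTB, GAPDH and POLR2A.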

[7] = read-out: MicroRNA 122 (MIR122), gene 406906; assay: LTEA_HepaRG_MIR122: Life Technologies and Expression Analysis (LTEA) Assay for MicroRNA 122 (MIR122) using HepaRG (AID 2283516); further: the transcript read is the microRNA miR-122
Summary of the method: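 HepaRG, 48 h exposure, 8-pt half-log from 100 uM, 0.5% DMSO; TaqMan qRT-PCR; bidirectional fit vs DMSO.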

[8] = read-out: matrix metalloproteinase-10 (MMP10), MMP10 (gene 4319); assay: LTEA_HepaRG_MMP10: Life Technologies and Expression Analysis (LTEA) Assay for matrix metalloproteinase-10 (MMP10) using HepaRG (AID 2283517)
Summary of the method: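 HepaRG, collagen I, ~100,000 cells/well; serum-free induction medium; 48 h exposure, duplicate, 8-pt half-log to 100 uM, 0.5% DMSO. Readout: TaqMan qRT-PCR, normalized to ACTB/GAPDH/POLR2A; bidirectional fit vs DMSO.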

MYC, MYC (gene 4609) = assay: LTEA_HepaRG_MYC: Life Technologies and Expression Analysis (LTEA) Assay for MYC using HepaRG (AID 2283518)
Summary of the method: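 Differentiated HepaRG cells exposed 48 h in serum-free induction medium to 8 concentrations (top 100 uM, half-log steps; 0.5% DMSO), duplicate. MYC mRNA measured by Fluidigm qRT-PCR, normalized to ACTB, GAPDH, POLR2A; bidirectional fit versus DMSO.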

[9] = read-out: matrix metalloproteinase-3 (MMP3), MMP3 (gene 4314); assay: LTEA_HepaRG_MMP3: Life Technologies and Expression Analysis (LTEA) Assay for matrix metalloproteinase-3 (MMP3) using HepaRG (AID 2283519)
Summary of the method: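 Differentiated human HepaRG cells, plated 48 h on collagen I, were exposed in duplicate for 48 h in serum-free induction medium to eight half-log concentrations up to 100 uM in 0.5% DMSO. MMP3 mRNA was quantified by TaqMan qRT-PCR, normalised to ACTB, GAPDH and POLR2A.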

[10] = read-out: Paternally Expressed 10 (PEG10), PEG10 (gene 23089); assay: LTEA_HepaRG_PEG10: Life Technologies and Expression Analysis (LTEA) Assay for Paternally Expressed 10 (PEG10) using HepaRG (AID 2283520)
Summary of the method: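 Chemicals tested on HepaRG cells for 48 h, highest concentration 100 uM. PEG10 expression assessed by qRT-PCR relative to DMSO control.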

[11] = read-out: Protein phosphatase 2A (PPP2R4), PTPA (gene 5524); assay: LTEA_HepaRG_PPP2R4: Life Technologies and Expression Analysis (LTEA) Assay for Protein phosphatase 2A (PPP2R4) using HepaRG (AID 2283522)
Summary of the method: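 Gene-expression endpoint in HepaRG hepatic cells: 48 h treatment across eight half-log concentrations up to 100 uM in 0.5% DMSO. PPP2R4 mRNA by qRT-PCR, normalized to three endogenous control genes.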

[12] = read-out: Phosphatase and tensin (PTEN), PTEN (gene 5728); assay: LTEA_HepaRG_PTEN: Life Technologies and Expression Analysis (LTEA) Assay for Phosphatase and tensin (PTEN) using HepaRG (AID 2283523)
Summary of the method: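 Differentiated human HepaRG cells, plated 48 h then switched to serum-free induction medium, were exposed in duplicate for 48 h to eight half-log concentrations up to 100 uM in 0.5% DMSO. PTEN mRNA measured by TaqMan qRT-PCR, normalized to ACTB/GAPDH/POLR2A, bidirectional fit versus DMSO.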

[13] = read-out: solute carrier (SLC22A1), SLC22A1 (gene 6580); assay: LTEA_HepaRG_SLC22A1: Life Technologies and Expression Analysis (LTEA) Assay for solute carrier (SLC22A1) using HepaRG (AID 2283524)
Summary of the method: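 Human HepaRG cells were plated 48 h, switched to serum-free induction medium, then exposed in duplicate for 48 h to 8-point half-log series from 100 uM in 0.5% DMSO. SLC22A1 mRNA measured by qRT-PCR, normalized to ACTB/GAPDH/POLR2A, fitted bidirectionally versus DMSO.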

[14] = read-out: Pyruvate Dehydrogenase Kinase 4 (PDK4), PDK4 (gene 5166); assay: LTEA_HepaRG_PDK4: Life Technologies and Expression Analysis (LTEA) Assay for Pyruvate Dehydrogenase Kinase 4 (PDK4) using HepaRG (AID 2283525)
Summary of the method: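 Differentiated human HepaRG cells, pre-cultured 48 h, were exposed in duplicate for 48 h in serum-free induction medium to eight half-log concentrations up to 100 uM in 0.5% DMSO. PDK4 mRNA was quantified by qRT-PCR, normalized to ACTB, GAPDH and POLR2A, bidirectional fitting versus DMSO.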

[15] = read-out: NAD(P)H dehydrogenase [quinone] 1 (NQO1), NQO1 (gene 1728); assay: LTEA_HepaRG_NQO1: Life Technologies and Expression Analysis (LTEA) Assay for NAD(P)H dehydrogenase [quinone] 1 (NQO1) using HepaRG (AID 2283526)
Summary of the method: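 Human HepaRG hepatic cells received chemicals for 48 h in serum-free induction medium with 0.5% DMSO, up to 100 uM. Expression was assessed by TaqMan qRT-PCR against housekeeping controls and fitted bidirectionally against DMSO.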

[16] = read-out: Nuclear factor erythroid 2-related factor 2 (Homo sapiens) (UniProt Q16236); assay: LTEA_HepaRG_NFE2L2: Life Technologies and Expression Analysis (LTEA) Assay for Nuclear factor erythroid 2-related factor 2 (NFE2L2) Transcription Factor using HepaRG (AID 2283527);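 further: TaqMan qRT-PCR transcript level normalised to ACTB GAPDH and POLR2A housekeeping genes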
Summary of the method: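 Differentiated human HepaRG cells in serum-free induction medium were exposed for 48 h to eight concentrations (top 100 uM, half-log dilutions, 0.5% DMSO), in duplicate. NFE2L2 mRNA was quantified by TaqMan qRT-PCR, normalized to ACTB, GAPDH and POLR2A, with bidirectional fitting versus DMSO.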

[17] = read-out: succinate dehydrogenase complex iron sulfur subunit B (SDHB), SDHB (gene 6390); assay: LTEA_HepaRG_SDHB: Life Technologies and Expression Analysis (LTEA) Assay for succinate dehydrogenase complex iron sulfur subunit B (SDHB) using HepaRG (AID 2283528)
Summary of the method: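 Readout is SDHB transcript level by qRT-PCR, normalised to three housekeeping genes and fitted bidirectionally against 0.5% DMSO vehicle. Human HepaRG cells were treated for 48 h at up to 100 uM.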

[18] = read-out: Signal transducer and activator of transcription 3 (Homo sapiens) (UniProt P40763); assay: LTEA_HepaRG_STAT3: Life Technologies and Expression Analysis (LTEA) Assay for Signal transducer and activator of transcription (STAT3) using HepaRG (AID 2283529)
Summary of the method: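 Differentiated human HepaRG cells in serum-free induction medium were exposed in duplicate for 48 h to eight half-log concentrations up to 100 uM in 0.5% DMSO. STAT3 mRNA was quantified by TaqMan qRT-PCR, normalized to ACTB, GAPDH and POLR2A, and fitted bidirectionally against DMSO.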

[19] = read-out: Nuclear factor NF-kappa-B p105 subunit (Homo sapiens) (UniProt P19838); assay: LTEA_HepaRG_NFKB1: Life Technologies and Expression Analysis (LTEA) Assay for Nuclear Factor Kappa B Subunit 1 (NFKB1) using HepaRG (AID 2283521);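 further: TaqMan qRT-PCR transcript normalised to ACTB GAPDH and POLR2A housekeeping genes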
Summary of the method: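 HepaRG, 48 h exposure; 8-pt half-log series from 100 uM in 0.5% DMSO; duplicates. Readout: NFKB1 mRNA by qRT-PCR (Fluidigm arrays), housekeeping-normalized. Gain/loss fit vs DMSO baseline.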

Measured: outcome

Chain of Nuclear factor erythroid 2-related factor 2 (Homo sapiens) (Q16236 whole entry, looked up): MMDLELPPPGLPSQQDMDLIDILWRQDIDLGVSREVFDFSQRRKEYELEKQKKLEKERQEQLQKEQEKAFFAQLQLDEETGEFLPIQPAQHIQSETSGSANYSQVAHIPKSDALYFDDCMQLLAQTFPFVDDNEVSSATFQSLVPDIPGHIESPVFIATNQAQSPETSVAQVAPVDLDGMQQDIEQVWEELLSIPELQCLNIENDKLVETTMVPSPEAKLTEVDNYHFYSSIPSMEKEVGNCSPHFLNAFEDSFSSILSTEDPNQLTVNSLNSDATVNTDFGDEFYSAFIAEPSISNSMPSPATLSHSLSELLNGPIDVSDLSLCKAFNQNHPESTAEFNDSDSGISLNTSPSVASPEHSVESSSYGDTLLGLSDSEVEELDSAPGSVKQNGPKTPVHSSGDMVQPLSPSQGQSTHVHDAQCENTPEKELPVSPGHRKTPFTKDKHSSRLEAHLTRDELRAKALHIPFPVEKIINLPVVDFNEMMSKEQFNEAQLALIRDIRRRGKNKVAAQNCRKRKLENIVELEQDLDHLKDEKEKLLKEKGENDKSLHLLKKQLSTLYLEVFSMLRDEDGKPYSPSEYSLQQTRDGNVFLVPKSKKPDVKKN
Chain of Signal transducer and activator of transcription 3 (Homo sapiens) (P40763 whole entry, looked up): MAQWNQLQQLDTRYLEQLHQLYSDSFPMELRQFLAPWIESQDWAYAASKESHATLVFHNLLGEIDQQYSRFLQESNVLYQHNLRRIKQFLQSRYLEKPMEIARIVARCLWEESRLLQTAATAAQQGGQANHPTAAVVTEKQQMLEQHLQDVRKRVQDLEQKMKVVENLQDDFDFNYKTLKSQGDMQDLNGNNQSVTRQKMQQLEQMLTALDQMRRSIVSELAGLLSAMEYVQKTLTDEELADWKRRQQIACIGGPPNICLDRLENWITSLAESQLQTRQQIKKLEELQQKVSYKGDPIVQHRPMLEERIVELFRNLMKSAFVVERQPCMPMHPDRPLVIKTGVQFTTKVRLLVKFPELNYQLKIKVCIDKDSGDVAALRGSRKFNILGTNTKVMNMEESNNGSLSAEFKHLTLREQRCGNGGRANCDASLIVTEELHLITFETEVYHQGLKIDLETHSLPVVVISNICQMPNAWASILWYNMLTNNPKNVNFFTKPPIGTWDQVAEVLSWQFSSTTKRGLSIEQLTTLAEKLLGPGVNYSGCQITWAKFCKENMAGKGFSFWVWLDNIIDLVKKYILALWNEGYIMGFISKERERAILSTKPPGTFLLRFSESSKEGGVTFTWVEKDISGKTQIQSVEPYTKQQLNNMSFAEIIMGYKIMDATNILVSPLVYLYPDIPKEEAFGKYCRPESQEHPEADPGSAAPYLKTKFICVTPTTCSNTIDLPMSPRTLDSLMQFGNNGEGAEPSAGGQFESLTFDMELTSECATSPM
Chain of Nuclear factor NF-kappa-B p105 subunit (Homo sapiens) (P19838 whole entry, looked up): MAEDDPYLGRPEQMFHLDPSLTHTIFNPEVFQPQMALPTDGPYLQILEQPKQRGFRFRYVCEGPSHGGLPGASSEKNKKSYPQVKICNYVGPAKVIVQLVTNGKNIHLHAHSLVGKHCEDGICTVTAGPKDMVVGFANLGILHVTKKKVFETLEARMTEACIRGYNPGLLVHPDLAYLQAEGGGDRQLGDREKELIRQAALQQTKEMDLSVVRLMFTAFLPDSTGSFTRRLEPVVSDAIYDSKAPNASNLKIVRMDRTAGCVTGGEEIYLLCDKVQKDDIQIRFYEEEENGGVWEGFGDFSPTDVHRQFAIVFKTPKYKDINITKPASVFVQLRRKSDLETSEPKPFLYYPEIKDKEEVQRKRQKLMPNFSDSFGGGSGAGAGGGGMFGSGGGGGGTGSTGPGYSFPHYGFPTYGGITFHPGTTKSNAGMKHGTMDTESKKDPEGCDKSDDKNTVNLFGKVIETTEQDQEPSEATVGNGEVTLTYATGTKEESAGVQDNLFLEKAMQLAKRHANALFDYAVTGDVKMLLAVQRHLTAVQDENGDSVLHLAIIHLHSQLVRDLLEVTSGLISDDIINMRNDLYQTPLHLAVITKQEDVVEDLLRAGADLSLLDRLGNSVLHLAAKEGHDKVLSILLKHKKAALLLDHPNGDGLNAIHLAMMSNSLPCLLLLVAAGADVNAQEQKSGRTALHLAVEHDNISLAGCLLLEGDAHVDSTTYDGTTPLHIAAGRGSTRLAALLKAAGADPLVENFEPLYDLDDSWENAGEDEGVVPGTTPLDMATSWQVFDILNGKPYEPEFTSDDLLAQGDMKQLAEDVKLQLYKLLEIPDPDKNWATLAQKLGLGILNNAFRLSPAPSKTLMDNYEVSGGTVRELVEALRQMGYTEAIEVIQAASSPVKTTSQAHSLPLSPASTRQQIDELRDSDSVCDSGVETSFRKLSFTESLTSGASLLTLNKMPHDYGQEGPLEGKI

CCCC(=NOCC)C1=C(O)CC(CC(C)SCC)CC1=O (stereo not drawn)
not listed: [19]
inactive: all other assays above

CN=C=S
inactive: all assays above

C=C(C)CN(CC)c1c([N+](=O)[O-])cc(C(F)(F)F)cc1[N+](=O)[O-]
not listed: [19]
inactive: all other assays above
